Measurements reported in the supplement of paper PMC12819154, “High-throughput peptide-centric local stability assay extends protein–ligand identification to membrane proteins, tissues and bacteria” (Nature Structural & Molecular Biology, 2025).

compound: CN[C@@H]1C[C@H]2O[C@@](C)([C@@H]1OC)n1c3ccccc3c3c4c(c5c6ccccc6n2c5c31)C(=O)NC4 [staurosporine]; test: log2 fold change of tryptic peptide abundance, ligand vs vehicle (limited proteolysis) (log2 ratio); higher = more trypsin-susceptible (destabilized); conditions: ligand concentration: 20 uM; sample: K562 cleared lysate; digestion: 4 min, 22 C (HT-PELSA RT4min, Orbitrap Astral)

UniProt P09211, sequence (P09211 whole entry, looked up): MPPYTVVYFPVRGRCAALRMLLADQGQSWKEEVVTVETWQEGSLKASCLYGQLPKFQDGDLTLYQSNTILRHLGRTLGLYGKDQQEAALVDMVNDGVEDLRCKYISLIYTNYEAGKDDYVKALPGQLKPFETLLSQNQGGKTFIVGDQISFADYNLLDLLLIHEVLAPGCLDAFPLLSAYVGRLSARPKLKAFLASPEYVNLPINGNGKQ
UniProt P04049, sequence (P04049 whole entry): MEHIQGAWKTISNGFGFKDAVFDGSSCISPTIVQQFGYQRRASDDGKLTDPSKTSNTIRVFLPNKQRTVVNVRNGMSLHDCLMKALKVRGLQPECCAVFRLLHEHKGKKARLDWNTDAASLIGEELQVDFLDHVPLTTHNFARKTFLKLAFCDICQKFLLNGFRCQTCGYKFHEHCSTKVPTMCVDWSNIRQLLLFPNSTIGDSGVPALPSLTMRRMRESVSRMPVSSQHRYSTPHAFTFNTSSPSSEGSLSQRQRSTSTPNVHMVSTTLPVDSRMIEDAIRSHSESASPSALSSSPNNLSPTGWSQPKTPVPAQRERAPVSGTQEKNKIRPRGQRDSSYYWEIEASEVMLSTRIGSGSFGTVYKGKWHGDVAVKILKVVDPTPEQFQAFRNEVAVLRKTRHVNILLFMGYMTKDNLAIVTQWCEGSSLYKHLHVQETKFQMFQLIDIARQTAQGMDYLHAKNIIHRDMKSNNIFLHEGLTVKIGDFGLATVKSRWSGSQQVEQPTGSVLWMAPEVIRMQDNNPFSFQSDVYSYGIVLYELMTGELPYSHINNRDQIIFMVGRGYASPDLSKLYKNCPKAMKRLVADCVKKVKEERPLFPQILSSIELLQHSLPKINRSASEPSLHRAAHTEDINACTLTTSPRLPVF
UniProt Q14004, sequence (Q14004 whole entry, looked up): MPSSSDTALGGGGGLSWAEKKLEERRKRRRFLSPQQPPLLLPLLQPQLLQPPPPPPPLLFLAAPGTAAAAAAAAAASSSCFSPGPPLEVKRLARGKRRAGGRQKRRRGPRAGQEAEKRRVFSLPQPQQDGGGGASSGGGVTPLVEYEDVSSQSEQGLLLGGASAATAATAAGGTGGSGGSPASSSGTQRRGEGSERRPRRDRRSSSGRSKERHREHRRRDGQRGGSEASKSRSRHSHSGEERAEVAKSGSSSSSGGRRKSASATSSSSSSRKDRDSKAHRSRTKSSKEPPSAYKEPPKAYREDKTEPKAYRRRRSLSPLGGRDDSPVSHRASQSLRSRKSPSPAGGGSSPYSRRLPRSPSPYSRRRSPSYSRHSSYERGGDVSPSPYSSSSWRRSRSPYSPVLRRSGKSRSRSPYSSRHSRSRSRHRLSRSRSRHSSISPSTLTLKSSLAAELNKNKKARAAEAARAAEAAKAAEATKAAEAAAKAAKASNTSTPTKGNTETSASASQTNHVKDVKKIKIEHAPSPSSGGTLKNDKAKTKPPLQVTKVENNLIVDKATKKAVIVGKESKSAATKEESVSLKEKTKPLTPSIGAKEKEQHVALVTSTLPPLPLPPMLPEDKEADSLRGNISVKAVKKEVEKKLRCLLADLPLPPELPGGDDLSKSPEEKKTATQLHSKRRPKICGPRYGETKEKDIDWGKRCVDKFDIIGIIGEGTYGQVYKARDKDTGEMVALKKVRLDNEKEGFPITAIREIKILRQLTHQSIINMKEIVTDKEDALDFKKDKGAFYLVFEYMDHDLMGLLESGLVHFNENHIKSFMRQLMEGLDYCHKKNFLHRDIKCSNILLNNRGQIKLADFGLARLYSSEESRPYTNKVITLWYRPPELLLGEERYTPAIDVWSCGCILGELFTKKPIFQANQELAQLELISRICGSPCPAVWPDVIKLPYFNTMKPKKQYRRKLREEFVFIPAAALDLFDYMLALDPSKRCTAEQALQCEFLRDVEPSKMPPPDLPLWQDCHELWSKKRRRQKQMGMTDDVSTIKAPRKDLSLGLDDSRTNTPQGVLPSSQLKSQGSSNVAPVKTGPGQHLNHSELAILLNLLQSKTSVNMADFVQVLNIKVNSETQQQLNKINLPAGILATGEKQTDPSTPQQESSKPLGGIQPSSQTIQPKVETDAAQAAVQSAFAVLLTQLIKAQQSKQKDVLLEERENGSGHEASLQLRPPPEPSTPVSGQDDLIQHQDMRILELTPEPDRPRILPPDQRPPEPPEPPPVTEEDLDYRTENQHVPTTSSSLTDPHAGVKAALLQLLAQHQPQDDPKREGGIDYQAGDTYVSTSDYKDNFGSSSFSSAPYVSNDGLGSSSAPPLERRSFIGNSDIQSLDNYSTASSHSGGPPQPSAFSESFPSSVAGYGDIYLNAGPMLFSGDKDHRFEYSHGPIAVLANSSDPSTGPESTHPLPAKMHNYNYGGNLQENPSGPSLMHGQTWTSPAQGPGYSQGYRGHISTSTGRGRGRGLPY
UniProt Q8IYT8, sequence (Q8IYT8 whole entry): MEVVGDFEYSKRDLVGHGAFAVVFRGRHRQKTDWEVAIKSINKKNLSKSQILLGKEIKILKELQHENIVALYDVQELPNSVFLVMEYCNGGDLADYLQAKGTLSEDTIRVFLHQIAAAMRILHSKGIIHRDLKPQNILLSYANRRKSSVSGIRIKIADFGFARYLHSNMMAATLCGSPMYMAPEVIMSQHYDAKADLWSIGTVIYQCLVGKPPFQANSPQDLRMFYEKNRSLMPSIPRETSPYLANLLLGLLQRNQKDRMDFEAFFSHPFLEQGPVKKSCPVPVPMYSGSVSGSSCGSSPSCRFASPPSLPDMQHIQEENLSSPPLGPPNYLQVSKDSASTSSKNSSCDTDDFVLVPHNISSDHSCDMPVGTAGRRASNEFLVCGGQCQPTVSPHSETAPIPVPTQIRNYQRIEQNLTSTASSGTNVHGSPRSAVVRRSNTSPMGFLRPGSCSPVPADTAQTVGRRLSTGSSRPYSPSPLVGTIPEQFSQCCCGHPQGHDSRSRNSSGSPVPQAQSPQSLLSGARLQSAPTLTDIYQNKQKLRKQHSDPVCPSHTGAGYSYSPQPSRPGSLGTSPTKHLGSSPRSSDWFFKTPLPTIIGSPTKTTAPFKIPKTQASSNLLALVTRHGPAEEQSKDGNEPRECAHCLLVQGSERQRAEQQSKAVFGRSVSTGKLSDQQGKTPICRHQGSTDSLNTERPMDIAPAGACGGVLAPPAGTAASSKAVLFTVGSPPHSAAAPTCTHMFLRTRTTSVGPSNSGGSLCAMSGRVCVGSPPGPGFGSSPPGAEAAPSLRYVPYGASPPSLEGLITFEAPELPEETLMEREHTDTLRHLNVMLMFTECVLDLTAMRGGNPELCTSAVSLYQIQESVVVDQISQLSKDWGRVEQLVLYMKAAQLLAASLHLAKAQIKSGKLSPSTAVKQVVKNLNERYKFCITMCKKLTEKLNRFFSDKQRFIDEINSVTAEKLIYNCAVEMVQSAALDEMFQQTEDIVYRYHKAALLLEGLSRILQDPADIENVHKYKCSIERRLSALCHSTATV
UniProt P11388, sequence (P11388 whole entry): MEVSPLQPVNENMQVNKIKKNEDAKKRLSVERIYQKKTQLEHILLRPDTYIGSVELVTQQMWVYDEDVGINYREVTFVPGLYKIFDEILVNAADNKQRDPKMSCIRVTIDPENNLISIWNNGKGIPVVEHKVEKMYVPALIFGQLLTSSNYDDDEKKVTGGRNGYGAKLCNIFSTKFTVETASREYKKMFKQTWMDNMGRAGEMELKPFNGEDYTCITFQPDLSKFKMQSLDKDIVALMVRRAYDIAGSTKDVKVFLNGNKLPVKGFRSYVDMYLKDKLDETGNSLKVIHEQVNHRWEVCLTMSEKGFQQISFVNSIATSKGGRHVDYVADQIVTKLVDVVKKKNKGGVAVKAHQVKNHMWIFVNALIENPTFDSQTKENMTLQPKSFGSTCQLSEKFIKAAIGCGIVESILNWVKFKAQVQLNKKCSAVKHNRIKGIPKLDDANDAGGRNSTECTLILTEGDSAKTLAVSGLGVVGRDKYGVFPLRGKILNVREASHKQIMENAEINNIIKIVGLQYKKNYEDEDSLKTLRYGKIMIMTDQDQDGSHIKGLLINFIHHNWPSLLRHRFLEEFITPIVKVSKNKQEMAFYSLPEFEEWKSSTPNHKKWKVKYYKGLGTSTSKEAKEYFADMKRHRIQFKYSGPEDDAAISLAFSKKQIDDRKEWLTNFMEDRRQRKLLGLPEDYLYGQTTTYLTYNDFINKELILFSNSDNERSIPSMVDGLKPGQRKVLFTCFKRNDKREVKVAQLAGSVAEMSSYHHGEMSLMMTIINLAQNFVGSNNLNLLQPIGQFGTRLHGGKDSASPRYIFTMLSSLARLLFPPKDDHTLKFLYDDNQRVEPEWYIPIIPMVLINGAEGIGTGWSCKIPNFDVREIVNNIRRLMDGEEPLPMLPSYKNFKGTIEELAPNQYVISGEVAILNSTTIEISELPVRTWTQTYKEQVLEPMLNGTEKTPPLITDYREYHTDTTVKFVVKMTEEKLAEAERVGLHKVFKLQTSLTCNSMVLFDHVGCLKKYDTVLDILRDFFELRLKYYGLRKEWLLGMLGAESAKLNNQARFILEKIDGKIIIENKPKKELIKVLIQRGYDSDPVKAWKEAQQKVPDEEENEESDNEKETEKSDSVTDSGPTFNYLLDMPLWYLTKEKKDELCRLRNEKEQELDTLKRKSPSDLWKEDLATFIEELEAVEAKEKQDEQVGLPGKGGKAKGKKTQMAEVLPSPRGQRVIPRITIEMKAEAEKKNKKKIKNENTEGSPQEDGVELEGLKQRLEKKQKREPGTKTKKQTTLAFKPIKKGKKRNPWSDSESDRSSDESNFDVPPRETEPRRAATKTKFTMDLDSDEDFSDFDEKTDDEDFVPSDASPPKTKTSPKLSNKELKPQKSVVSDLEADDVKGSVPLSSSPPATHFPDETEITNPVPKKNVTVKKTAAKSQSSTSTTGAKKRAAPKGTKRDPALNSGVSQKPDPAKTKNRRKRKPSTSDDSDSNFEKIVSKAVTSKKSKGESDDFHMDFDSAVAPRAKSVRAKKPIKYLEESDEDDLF
UniProt P69892, sequence (P69892 whole entry): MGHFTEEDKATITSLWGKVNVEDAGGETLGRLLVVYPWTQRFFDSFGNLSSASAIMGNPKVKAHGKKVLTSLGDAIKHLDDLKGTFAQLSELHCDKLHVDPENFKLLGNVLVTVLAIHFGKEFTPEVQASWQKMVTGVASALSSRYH

| Target | log2 fold change |
| --- | --- |
| CCNB1 (peptide sequence: NVVMVNQGLTK, peptide start residue: 386) (UniProt P14635) | -1.47 |
| MAP4K2 (peptide sequence: ALLTQLLDK, peptide start residue: 280) (UniProt Q12851) | -0.962 |
| RAF1 (peptide sequence: IGDFGLATVK, peptide start residue: 445) (UniProt P04049) | 0.416 |
| MOB2 (peptide sequence: ITDFQFK, peptide start residue: 35) (UniProt Q70IA6) | 0.834 |
| UniProt Q9P289 (peptide sequence: NNPPTLVGDFTK, peptide start residue: 234) | -1.31 |
| DCUN1D4 (peptide sequence: YAFDFAR, peptide start residue: 144) (UniProt Q92564) | 1.53 |
| PRDX6 (peptide sequence: NFDEILR, peptide start residue: 156) (UniProt P30041) | 0.443 |
| UniProt P06493 (peptide sequence: HPNIVSLQDVLMQDSR, peptide start residue: 60) | -1.19 |
| OSBP (peptide sequence: TRIPYKPNYSLNLWSIMK, peptide start residue: 407) (UniProt P22059) | 0.573 |
| PRDX1 (peptide sequence: KQGGLGPMNIPLVSDPKR, peptide start residue: 93) (UniProt Q06830) | 0.253 |
| UniProt P62269 (peptide sequence: KADIDLTKR, peptide start residue: 47) | 0.394 |
| TAGLN2 (peptide sequence: TLMNLGGLAVAR, peptide start residue: 128) (UniProt P37802) | 0.271 |
| PNPO (peptide sequence: SSQIGAVVSHQSSVIPDR, peptide start residue: 164) (UniProt Q9NVS9) | 1.66 |
| UniProt Q6A1A2 (peptide sequence: AHPFFESVTWENLHQQTPPK, peptide start residue: 338) | -1.74 |
| OSBPL3 (peptide sequence: YWSTNAHEIEGTVFDR, peptide start residue: 727) (UniProt Q9H4L5) | -1.33 |
| TOP2A (peptide sequence: GESDDFHMDFDSAVAPR, peptide start residue: 1493) (UniProt P11388) | -0.599 |
| UniProt Q14004 (peptide sequence: EGFPITAIR, peptide start residue: 765) | -1.01 |
| HBG2 (peptide sequence: MVTGVASALSSR, peptide start residue: 134) (UniProt P69892) | 0.206 |
| IRAK4 (peptide sequence: MGEGGFGVVYK, peptide start residue: 192) (UniProt Q9NWZ3) | -2.25 |

| Target | log2 fold change |
| --- | --- |
| GART (peptide sequence: GDTVATLSER, peptide start residue: 966) (UniProt P22102) | 0.425 |
| CLIC1 (peptide sequence: IGNCPFSQR, peptide start residue: 21) (UniProt O00299) | 0.243 |
| UniProt O75494 (peptide sequence: SFDYNYR, peptide start residue: 133) | 0.608 |
| HERC1 (peptide sequence: VMTCVWCNKK, peptide start residue: 3431) (UniProt Q15751) | 0.958 |
| PRKAR1B (peptide sequence: NVLFAHLDDNER, peptide start residue: 135) (UniProt P31321) | 1.02 |
| POLR3A (peptide sequence: ISHICFGMK, peptide start residue: 15) (UniProt O14802) | 0.539 |
| MAST4 (peptide sequence: LTDFGLSK, peptide start residue: 209) (UniProt O15021) | -0.745 |
| UniProt P27448 (peptide sequence: NSIASCADEQPHIGNYR, peptide start residue: 41) | -2.82 |
| ULK2 (peptide sequence: IADFGFAR, peptide start residue: 163) (UniProt Q8IYT8) | -1.68 |
| WEE1 (peptide sequence: FLANEVLQENYTHLPK, peptide start residue: 482) (UniProt P30291) | -1.01 |
| GSTP1 (peptide sequence: MPPYTVVYFPVRGR, peptide start residue: 1) (UniProt P09211) | 0.55 |
| PKN3 (peptide sequence: TTNWQALLAR, peptide start residue: 820) (UniProt Q6P5Z2) | -2.37 |
| UniProt Q02040 (peptide sequence: STMDFIR, peptide start residue: 72) | 0.414 |
| UniProt P07437 (peptide sequence: IREEYPDRIMNTFSVVPSPK, peptide start residue: 155) | -2.5 |
| RPS6KA2 (peptide sequence: ADPSQFELLK, peptide start residue: 63) (UniProt Q15349) | -1 |
| CEP170 (peptide sequence: SDSEATISR, peptide start residue: 1165) (UniProt Q5SW79) | 0.41 |
| UniProt Q8NEB9 (peptide sequence: SALMPAQLFFK, peptide start residue: 614) | -0.384 |
| UniProt P60842 (peptide sequence: ATQALVLAPTR, peptide start residue: 100) | 0.334 |
| PARK7 (peptide sequence: VTVAGLAGKDPVQCSR, peptide start residue: 33) (UniProt Q99497) | 0.199 |
